# In all, about 360,000 compounds went through this assay and about 2,400 (0.67%) were called active. The sample as a whole holds a higher share of actives than the screen did. Unmarked numbers belong to inactive results. No stated cut-off is given here; in the data, active means enhancement above about 30%; inactive means the rest.
# Target: Thyrotropin-releasing hormone receptor (Homo sapiens) (UniProt P34981)
# Assay: qHTS for Small Molecule Agonists and Allosteric Enhancers of Human TRH Receptor: Primary Screen for Enhancers; further: 0% is about no effect
# Conditions: TRHR cells, fluo-8 calcium fluorescence, EC20 TRH enhancement; at 2 µM; stronger effect = higher value
# Outline: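 TRHR-expressing cells loaded with fluo-8 calcium dye were read kinetically (ex 480/em 530) during compound addition, then stimulated with an EC20 of TRH (10 nM final). Enhancement of the Gq-mediated intracellular calcium response was scored.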
# Chain of Thyrotropin-releasing hormone receptor (Homo sapiens) (P34981 whole entry, looked up): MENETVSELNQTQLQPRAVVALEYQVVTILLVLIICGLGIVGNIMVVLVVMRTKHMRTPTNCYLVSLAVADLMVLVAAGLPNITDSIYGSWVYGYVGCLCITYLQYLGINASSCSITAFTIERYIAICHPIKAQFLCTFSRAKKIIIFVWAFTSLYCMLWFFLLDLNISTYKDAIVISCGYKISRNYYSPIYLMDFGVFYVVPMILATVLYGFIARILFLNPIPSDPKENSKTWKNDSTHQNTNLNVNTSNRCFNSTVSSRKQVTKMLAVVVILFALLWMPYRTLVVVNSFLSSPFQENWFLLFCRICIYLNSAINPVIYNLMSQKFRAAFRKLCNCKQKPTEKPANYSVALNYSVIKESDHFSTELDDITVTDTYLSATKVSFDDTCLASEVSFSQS
row,Structure (SMILES),enhancement
1,Cc1ccc(S(=O)(=O)c2nc(-c3cccs3)oc2NCc2cccnc2)cc1,-3.44%
2,CC1COc2ccccc2N1S(=O)(=O)c1ccccc1 (stereo not given),-5.39%
3,COc1ccc(OC)c(NC(=O)CN(Cc2ccc(Cl)cc2)S(C)(=O)=O)c1,-0.638%
4,CCCCNC(=O)C1CCCN(c2nnc(C)c3c(C)n(-c4ccc(Cl)cc4)nc23)C1 (stereo not given),-2.23%
5,COC(=O)c1cccc(NC(=O)CSc2nc(C)cc(=O)[nH]2)c1,36.7% (active)
6,CCC(Sc1nc2n[nH]c(C)c2c(=N)n1-c1ccccc1Cl)C(=O)N(CC)CC (stereo not given),-2.62%
7,N#CN1CCC(NC(=O)c2ccc(F)cc2)CC1,1.17%
8,COc1cccc(-n2ccn(CC(=O)NCc3ccc(C)cc3)c(=O)c2=O)c1,6.62%
9,O=C(CN1CCN(c2ncccn2)CC1)Nc1ccccc1C(F)(F)F,0.988%
10,Cc1ccc(-c2cc(C(F)(F)F)c(C#N)c(SCC(=O)Nc3ccccc3)n2)cc1,7.58%
11,O=C(/C=C/c1ccc(Cl)c([N+](=O)[O-])c1)c1cccnc1,36.2% (active)
12,CCCCN(C(=O)c1ccc2ccccc2c1)c1c(N)n(CCCC)c(=O)[nH]c1=O,-1.43%
13,COc1ccc(NC(=O)CSc2ncnc3[nH]ncc23)cc1,3.87%
14,CCOC(=O)c1nn(-c2cccc(C)c2)cc1C(=O)c1ccccc1,11%
15,Cc1ccc(C)c(N2CCN(CCCNC(=O)Nc3ccc(Cl)cc3)CC2)c1,2.7%
16,CCc1nn(CC(=O)N2CCN(c3ccc(Cl)cc3)CC2)c(=O)c2cc3occc3n12,3.41%
17,CCOC(=O)c1ccc(N2C(=O)c3[nH]nc(-c4ccccc4)c3C2c2ccc(C(C)C)cc2)cc1 (stereo not given),7.37%
18,COc1ccc(NC(=O)CSc2nc(NS(=O)(=O)c3ccc(C)cc3)cc(=O)[nH]2)cc1,-7.18%
19,CCOC(=O)CSc1nc(N2CCOCC2)c2c(c1C#N)CC(C(C)C)OC2 (stereo not given),-9.38%
20,Cc1cc(-c2ccccc2)n2nc(-c3ccccc3)cc2n1,33% (active)
21,Cc1cccc(NC(=O)CSc2nc3c([nH]c4ccccc43)c(=O)n2-c2cc(C)cc(C)c2)c1,1.49%
22,O=S(=O)(c1ccccc1)c1nc(-c2ccc(Cl)cc2Cl)oc1N1CCCCC1,2.85%
23,Cc1ccccc1CSc1nc2c([nH]c3ccccc32)c(=O)n1C,-2.07%
24,Cc1nn(-c2nc(-c3ccccc3)cc(C(F)(F)F)n2)c(C)c1Cl,-7.42%
25,Cc1ccc(C)c(CN2C(=O)c3ccccc3S(=O)c3ccc(C(=O)N4CCOCC4)cc32)c1 (stereo not given),30.5% (active)
